Measured values published in PubChem BioAssay (EPA / NIEHS).
Inconclusive results are not listed. Activity calls are given as the source filed them. Rule for the calls: active = hit-call score of the fitted dose curve at least 0.9, where 1 is the maximum; inconclusive = response in the unintended direction; inactive = score below 0.9.

Columns and labels:
[1] = target: Estrogen receptor (Homo sapiens) (UniProt P03372); test: OT_ER_ERaERa_1440: Odyssey Thera (OT) 24-hour HEK293T Protein-Complementation Assay for Estrogen Receptor-alpha/-alpha Homodimer (AID 2283349);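 note: hits raise fluorescence above DMSO for agonists and antagonists alike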
In short: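 Readout is the rise in mean fluorescence from reporter fragment complementation when ERα LBD (aa 310-547) units dimerize in HEK293T cells. Measured 24 h after dosing and analysed as increase over DMSO control.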

[2] = target: Estrogen receptor (Homo sapiens) (UniProt P03372); test: OT_ER_ERaERa_0480: Odyssey Thera (OT) 8-hour HEK293T Protein-Complementation Assay for Estrogen Receptor-alpha/-alpha Homodimer (AID 2283351);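 note: rise in fluorescence from reassembled reporter fragments on ERα LBD homodimer in nucleus or whole cell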
In short: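 HEK293T, stable ERα LBD (aa 310-547) PCA homodimer; 8 h compound exposure; fluorescence intensity, laser scanning cytometer; positive fitting direction, DMSO baseline.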

[3] = target: T1, Estrogen receptor (Homo sapiens) + Estrogen receptor beta (Homo sapiens) (UniProt P03372+Q92731); test: OT_ER_ERaERb_0480: Odyssey Thera (OT) 8-hour HEK293T Protein-Complementation Assay for Estrogen Receptor-alpha/-beta Heterodimer (AID 2283352)
In short: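 Compound added to HEK293T cells carrying split-reporter-tagged ER-alpha and ER-beta LBDs, incubated 8 hours, then imaged by laser scanning cytometer. Signal rise in nucleus, or nucleus and cytoplasm, over vehicle was fitted in the positive direction.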

[4] = target: T1, Estrogen receptor (Homo sapiens) + Estrogen receptor beta (Homo sapiens); test: OT_ER_ERaERb_1440: Odyssey Thera (OT) 24-hour HEK293T Protein-Complementation Assay for Estrogen Receptor-alpha/-beta Homodimer (AID 2283356);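 note: heteromer of ER alpha and ER beta binding domains; hits raise reporter fluorescence and both agonists and antagonists give an increase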
In short: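 Stable HEK293T PCA line, ERα LBD 310-547 + ERβ LBD 263-489 fused to reporter fragments; 24 h treatment; fluorescence read by laser scanning cytometry; positive fitting direction relative to DMSO.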

[5] = target: Estrogen receptor beta (Homo sapiens) (UniProt Q92731); test: OT_ER_ERbERb_0480: Odyssey Thera (OT) 8-hour HEK293T Protein-Complementation Assay for Estrogen Receptor-beta/-beta Homodimer (AID 2283357);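 note: active means signal gain over DMSO baseline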
In short: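 Readout: increase in mean fluorescence intensity (nucleus for agonists; nucleus plus cytoplasm for antagonists) relative to DMSO, from a reporter-fragment complementation of human ER-beta LBD homodimer in HEK293T cells dosed 8 hours.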

[6] = target: Retinoic acid receptor alpha (Homo sapiens) (UniProt P10276); test: NVS_NR_hRAR_Antagonist: NovaScreen (NVS) Nuclear Receptor Binding Assay for human Retinoic Acid Alpha Receptor Antagonism (RAR) (AID 2283358)
In short: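 Cell-free TR-FRET binding assay on extracted receptor protein, run in antagonist mode; signal read 2 hours after chemical dosing. Loss of signal was fitted relative to DMSO baseline. Screened at 25 uM in duplicate, actives followed up in concentration series.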

[7] = target: Androgen Receptor/SRC-1 Co-activator, AR (gene 367) (UniProt P10275); test: OT_AR_ARSRC1_0960: Odyssey Thera (OT) 16-hour HEK293T Protein-Complementation Assay for Androgen Receptor/SRC-1 Co-activator (AID 2283353);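 note: actives raise the signal above DMSO so potency reflects increased AR and SRC-1 complex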
In short: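 Split-Venus PCA, AR/SRC-1 fusions, stable HEK293T; 16 h compound exposure; imaged at 488 and 635 nm; N/C ratio (488 nm channel), min 400 cells/image; positive-direction fit, DMSO baseline.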

[8] = target: Androgen Receptor/SRC-1 Co-activator, AR (gene 367) (UniProt P10275); test: OT_AR_ARSRC1_0480: Odyssey Thera (OT) 8-hour HEK293T Protein-Complementation Assay for Androgen Receptor/SRC-1 Co-activator (AID 2283354);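 note: hits raise the complementation signal above DMSO so AC50 marks enhancers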
In short: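 HEK293T cells stably expressing AR and SRC-1 fused to split Venus YFP fragments via (Gly4Ser)2 linkers were read 8 h after compound dosing. Complementation was imaged at 488 and 635nm, and nuclear/cytoplasmic fluorescence ratio (488nm) was taken over ≥400 cells; gain-of-signal versus DMSO.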

[9] = target: human Peroxisome Proliferator-activated Receptor alpha (PPARa), PPARA (gene 5465) (UniProt Q07869); test: NVS_NR_hPPARa: NovaScreen (NVS) Nuclear Receptor Binding Assay for human Peroxisome Proliferator-activated Receptor alpha (PPARa) (AID 2283359);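 note: activity means loss of TR-FRET signal versus DMSO baseline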
In short: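 Cell-free binding assay with extracted human protein, read by TR-FRET 1 h after chemical dosing. Loss of signal relative to DMSO baseline indicates binding. Primary screen used duplicate single concentration (25 uM); actives followed up in concentration series.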

[10] = target: Bile acid receptor (Homo sapiens) (UniProt Q96RI1); test: NVS_NR_hFXR_Antagonist: NovaScreen (NVS) Nuclear Receptor Binding Assay for human Farnesoid X Receptor Antagonism (FXR) (AID 2283350)
In short: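 Cell-free TR-FRET ligand-binding read-out on human FXR (NR1H4) in antagonist mode, measured 1 h after dosing. Primary screen in duplicate at 25 uM, actives retested in concentration series; signal loss scored versus DMSO.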

Measured: AC50

Sequence of Androgen Receptor/SRC-1 Co-activator, AR (gene 367) (P10275 whole entry, looked up, the tested form may be a part): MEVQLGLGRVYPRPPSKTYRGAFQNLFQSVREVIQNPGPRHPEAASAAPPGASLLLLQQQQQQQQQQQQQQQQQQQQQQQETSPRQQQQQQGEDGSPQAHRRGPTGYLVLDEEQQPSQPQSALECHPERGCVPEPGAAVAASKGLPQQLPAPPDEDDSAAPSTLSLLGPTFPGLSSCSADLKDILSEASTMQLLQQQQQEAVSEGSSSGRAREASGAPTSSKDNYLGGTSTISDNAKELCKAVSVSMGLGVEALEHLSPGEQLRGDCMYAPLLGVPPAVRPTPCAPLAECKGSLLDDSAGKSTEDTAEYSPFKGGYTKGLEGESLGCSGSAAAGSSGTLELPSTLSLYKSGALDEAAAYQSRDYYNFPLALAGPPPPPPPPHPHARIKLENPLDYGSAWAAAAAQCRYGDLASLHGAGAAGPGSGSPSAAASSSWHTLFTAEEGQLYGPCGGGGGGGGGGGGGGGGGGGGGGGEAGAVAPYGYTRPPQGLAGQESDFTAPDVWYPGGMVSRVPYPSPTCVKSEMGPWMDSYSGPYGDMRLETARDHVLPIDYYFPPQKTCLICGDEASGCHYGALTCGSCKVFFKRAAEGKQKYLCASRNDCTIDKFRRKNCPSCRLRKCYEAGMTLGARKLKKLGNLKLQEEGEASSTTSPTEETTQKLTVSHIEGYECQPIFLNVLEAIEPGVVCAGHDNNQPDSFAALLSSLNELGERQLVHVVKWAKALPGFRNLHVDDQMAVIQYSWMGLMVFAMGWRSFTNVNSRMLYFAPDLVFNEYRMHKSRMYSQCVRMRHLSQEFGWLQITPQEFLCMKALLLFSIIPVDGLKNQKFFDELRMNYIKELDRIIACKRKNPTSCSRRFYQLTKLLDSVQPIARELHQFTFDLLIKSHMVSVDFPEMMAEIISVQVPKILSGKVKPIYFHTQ
Sequence of Estrogen receptor (Homo sapiens) (P03372 whole entry, looked up, the tested form may be a part): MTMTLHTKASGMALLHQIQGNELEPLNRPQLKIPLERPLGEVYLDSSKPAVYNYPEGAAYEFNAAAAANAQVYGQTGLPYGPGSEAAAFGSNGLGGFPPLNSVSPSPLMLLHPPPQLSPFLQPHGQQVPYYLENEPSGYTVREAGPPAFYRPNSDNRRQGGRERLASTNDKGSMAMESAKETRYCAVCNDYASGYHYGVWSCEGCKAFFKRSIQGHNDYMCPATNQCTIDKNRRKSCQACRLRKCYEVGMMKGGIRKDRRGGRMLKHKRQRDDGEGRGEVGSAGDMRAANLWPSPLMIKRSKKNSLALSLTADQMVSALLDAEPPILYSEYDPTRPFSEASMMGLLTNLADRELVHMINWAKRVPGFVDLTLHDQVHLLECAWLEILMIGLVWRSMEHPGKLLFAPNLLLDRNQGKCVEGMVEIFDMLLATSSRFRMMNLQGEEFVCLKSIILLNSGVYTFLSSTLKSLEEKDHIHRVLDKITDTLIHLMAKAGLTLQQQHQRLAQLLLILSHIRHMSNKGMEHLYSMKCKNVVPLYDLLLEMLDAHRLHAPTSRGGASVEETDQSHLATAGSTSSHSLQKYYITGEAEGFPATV
T1 sequence (P03372 whole entry, looked up): as the sequence (P03372 whole entry, looked up, the tested form may be a part) above
T1 sequence (Q92731 whole entry, looked up): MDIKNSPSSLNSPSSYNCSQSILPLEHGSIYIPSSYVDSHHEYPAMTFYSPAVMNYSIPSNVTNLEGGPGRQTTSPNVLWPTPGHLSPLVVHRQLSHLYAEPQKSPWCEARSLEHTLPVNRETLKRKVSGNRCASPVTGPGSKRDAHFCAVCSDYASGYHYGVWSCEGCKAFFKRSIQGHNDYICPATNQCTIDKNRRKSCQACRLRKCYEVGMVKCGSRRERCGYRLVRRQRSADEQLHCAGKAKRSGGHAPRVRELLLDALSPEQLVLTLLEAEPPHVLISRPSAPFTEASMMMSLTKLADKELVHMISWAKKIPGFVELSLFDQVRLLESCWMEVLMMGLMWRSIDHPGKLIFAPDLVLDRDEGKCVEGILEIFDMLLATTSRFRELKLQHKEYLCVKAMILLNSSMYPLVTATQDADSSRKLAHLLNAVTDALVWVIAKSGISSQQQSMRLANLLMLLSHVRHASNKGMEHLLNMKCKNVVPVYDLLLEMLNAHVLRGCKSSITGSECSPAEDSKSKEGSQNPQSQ
Sequence of Estrogen receptor beta (Homo sapiens) (Q92731 whole entry, looked up, the tested form may be a part): as the sequence (Q92731 whole entry, looked up) above
Sequence of human Peroxisome Proliferator-activated Receptor alpha (PPARa), PPARA (gene 5465) (Q07869 whole entry, looked up): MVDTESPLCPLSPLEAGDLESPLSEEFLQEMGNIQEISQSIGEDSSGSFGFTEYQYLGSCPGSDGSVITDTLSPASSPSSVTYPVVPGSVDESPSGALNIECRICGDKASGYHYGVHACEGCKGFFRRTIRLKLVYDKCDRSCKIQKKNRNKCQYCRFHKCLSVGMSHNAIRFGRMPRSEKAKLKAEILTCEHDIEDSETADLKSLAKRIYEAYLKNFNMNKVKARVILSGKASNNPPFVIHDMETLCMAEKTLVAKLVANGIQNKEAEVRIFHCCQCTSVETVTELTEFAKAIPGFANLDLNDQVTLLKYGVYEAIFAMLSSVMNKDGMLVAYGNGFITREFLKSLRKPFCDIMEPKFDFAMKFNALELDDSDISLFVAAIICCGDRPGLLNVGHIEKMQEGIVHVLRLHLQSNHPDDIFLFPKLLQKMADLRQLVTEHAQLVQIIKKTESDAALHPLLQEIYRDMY
Sequence of Retinoic acid receptor alpha (Homo sapiens) (P10276 whole entry, looked up): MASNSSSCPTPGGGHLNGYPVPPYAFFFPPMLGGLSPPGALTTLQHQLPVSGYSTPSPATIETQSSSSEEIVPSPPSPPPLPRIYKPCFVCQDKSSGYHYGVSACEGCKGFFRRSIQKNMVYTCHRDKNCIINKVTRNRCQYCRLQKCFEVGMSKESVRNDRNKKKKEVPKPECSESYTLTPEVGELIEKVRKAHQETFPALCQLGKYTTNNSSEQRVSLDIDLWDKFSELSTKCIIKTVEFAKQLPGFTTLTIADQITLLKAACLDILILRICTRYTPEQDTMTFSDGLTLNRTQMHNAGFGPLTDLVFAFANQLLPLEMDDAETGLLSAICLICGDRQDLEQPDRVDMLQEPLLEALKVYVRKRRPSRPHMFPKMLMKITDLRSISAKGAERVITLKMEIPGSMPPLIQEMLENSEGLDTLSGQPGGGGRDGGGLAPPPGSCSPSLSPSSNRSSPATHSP
Sequence of Bile acid receptor (Homo sapiens) (Q96RI1 whole entry, looked up): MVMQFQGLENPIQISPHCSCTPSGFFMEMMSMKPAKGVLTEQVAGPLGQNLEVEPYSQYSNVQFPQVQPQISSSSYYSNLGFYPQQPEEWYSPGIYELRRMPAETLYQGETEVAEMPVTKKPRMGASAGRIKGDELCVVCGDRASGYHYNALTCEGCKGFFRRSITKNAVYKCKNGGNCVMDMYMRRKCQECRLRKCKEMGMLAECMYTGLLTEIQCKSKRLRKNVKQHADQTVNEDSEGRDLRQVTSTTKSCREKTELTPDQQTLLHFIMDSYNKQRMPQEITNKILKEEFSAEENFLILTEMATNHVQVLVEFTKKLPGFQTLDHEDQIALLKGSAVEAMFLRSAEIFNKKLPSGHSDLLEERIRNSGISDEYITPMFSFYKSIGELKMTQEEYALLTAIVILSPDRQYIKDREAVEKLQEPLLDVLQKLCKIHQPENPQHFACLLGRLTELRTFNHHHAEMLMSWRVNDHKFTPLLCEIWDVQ

CCOC(N)=O
inactive: [1] | [2]

NC(=O)N1c2ccccc2C=Cc2ccccc21
inactive: [1] | [2] | [3] | [4] | [5] | [6]

COc1cc(C(C)C)c2c(c1)S(=O)(=O)N(COc1cc(=O)n3cccc(OCCN4CCCCC4)c3n1)C2=O
active: [7] 10.6 µM | [8] 18.1 µM
inactive: [1] | [2] | [6] | [9]

O=S(=O)(O)c1ccc(N=Nc2c(O)ccc3cc(S(=O)(=O)O)ccc23)cc1
inactive: [1] | [2]

CC(=O)c1ccccc1
inactive: [1] | [2]

O=C(O)c1cccc(C(=O)O)c1
inactive: [1] | [2]

C=CCc1cc(S(=O)(=O)c2ccc(O)c(CC=C)c2)ccc1O
active: [10] 18.2 µM | [7] 69.1 µM | [8] 82.7 µM | [9] 25 µM
inactive: [1] | [2] | [4] | [5]

CCCCCCCCN(C)C
inactive: [1] | [2]

COCc1nnc(-c2ccc[n+]([O-])c2)n1-c1c(Cl)c(Cl)cc2[nH]c(=O)c(=O)[nH]c12
inactive: [1] | [2] | [7] | [8] | [4] | [5]

OCCOCCOCCO
inactive: [1] | [2] | [7] | [8] | [4] | [5]

OCc1ccccc1
inactive: [1] | [2] | [7] | [4] | [5]

COS(C)(=O)=O
inactive: [1] | [2]

c1ccc(C(O[C@@H]2CCCN(CCc3ccc4c(c3)OCO4)C2)c2ccccc2)cc1
inactive: [2] | [5]
active: [1] 68.3 µM | [3] 31.5 µM | [4] 62.5 µM
